Screening data deposited in PubChem by The Scripps Research Institute Molecular Screening Center.
Only some compounds are listed: those with a hit (about 4.1% of all), similar ones and a draw of the others.
hgDAF12 agonist = H. glycines DAF-12 receptor agonists, primary screen, cell-based, luminescence, HEK293, GAL4 fusion, UAS-luciferase | actives 1.8% (n = 370,000) | activation, % at 6.8 µM | HEK293 GAL4-hgDAF12 UAS-luciferase reporter, agonist luminescence; normalized to butyrate control;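 active means activation above a cutoff set at the mean of all screened compounds plus 3 SD, cut at about 10% in these data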;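 further: 0% = DMSO wells and 100% = sodium butyrate wells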
ssDAF-12 act = S. stercoralis DAF-12 nuclear receptor activators, primary screen, cell-based, luminescence, HEK293, GRIP1 co-expression, lit1-tk-luc; Nuclear hormone receptor DAF-12 (Strongyloides stercoralis); HEK293 ssDAF-12/GRIP1 lit1-tk-luc reporter; % of 3 µM dafachronic acid response; activation, % at 6.8 µM; actives 1% (n = 370,000);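 active means activation above the mean over all tested compounds plus 3 SD, cut at about 0.9% in these data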;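 further: 0% = DMSO-only wells and 100% = 3 µM delta7-dafachronic acid wells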
DAX1 inh-1 = DAX1 (NR0B1) inhibitors on StAR promoter, primary screen, cell-based, luminescence, SF-1 (NR5A1), full-length DAX-1; HEK293T StAR-luciferase reporter, SF-1/DAX-1 repression relief; actives 1.1% (n = 370,000); AID 652010, 2013; inhibition, % at 6.8 µM;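 active means inhibition above the mean over all tested compounds plus 3 SD, cut at about 3.6% in these data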;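 further: 0% = DAX-1 cells with DMSO and 100% = cells lacking DAX-1 with DMSO; higher inhibition means more luminescence from relief of DAX-1 repression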
DAX1 inh-2 = DAX1 (NR0B1) inhibitors, primary screen, cell-based, HEK293, Gal4-DAX1, luciferase luminescence; Nuclear receptor subfamily 0 group B member 1 (Homo sapiens), P51843; HEK293 Gal4-DAX1 luciferase reporter; inhibition, % at 6.75 µM; actives 0.99% (n = 340,000);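 active means inhibition above the mean over all tested compounds plus 3 SD, cut at about 4.2% in these data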;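 further: 0% = DAX1-transfected cells with DMSO and 100% = empty-vector control cells with DMSO; inhibition shows as a rise in luminescence from relieved DAX1 repression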
hcDAF-12 act = H. contortus DAF-12 nuclear receptor activators, primary screen, cell-based, luminescence, HEK293, lit1-tk-luc reporter | AID 652067, 2013 | activation, % at 6.8 µM | actives 1.4% (n = 370,000) | HEK293 hcDAF-12 lit1-tk-luc reporter; 0% DMSO, 100% Δ7-dafachronic acid;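 active means activation above the mean of all tested compounds plus 3 SD, cut at about 5.5% in these data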;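 further: 100% = response to 3 µM Δ7-dafachronic acid high control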
hgDAF12 conf = H. glycines DAF-12 receptor agonists, confirmation, cell-based, luminescence, HEK293, GAL4-LBD fusion; shares compounds with hgDAF12 agonist; HEK293 GAL4-hgDAF12 luciferase reporter, agonist mode; percent of butyrate response; activation, % at 6.8 µM; actives 80% (n = 3,300); AID 743050, 2013;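 active means mean activation over triplicate wells above the hit cutoff derived from the earlier primary screen, cut at about 11% in these data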;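 further: 0% = DMSO low control and 100% = 2 mM sodium butyrate high control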
LXR ag 2 = LXR agonists, Gal4 luciferase reporter, confirmation, counter-screen for hgDAF-12 agonist project, cell-based, luminescence, HEK293, H. glycines campaign. shares compounds with hgDAF12 agonist. activation, % at 6.8 µM. 24 h. 3,300 tested, under 10 active. AID 743051, 2013;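 active means mean activation of the triplicate above a set limit carried over from the primary screen, none filed active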
Target sequence (P55055 whole entry, looked up, the tested form may be a part): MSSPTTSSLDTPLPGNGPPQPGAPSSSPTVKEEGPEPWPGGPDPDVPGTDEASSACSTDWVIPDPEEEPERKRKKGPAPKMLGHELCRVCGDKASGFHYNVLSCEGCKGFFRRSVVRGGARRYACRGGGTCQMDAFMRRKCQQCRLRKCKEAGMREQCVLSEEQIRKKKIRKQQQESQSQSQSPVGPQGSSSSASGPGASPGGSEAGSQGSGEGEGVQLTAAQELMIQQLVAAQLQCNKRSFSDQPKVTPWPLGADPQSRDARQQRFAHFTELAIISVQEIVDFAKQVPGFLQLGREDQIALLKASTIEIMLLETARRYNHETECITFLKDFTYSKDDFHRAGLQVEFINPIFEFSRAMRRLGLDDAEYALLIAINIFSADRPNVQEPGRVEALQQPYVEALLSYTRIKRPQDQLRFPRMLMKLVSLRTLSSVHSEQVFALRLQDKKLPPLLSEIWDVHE
* = called active by the depositor; x = no result shown.

SMILES | hgDAF12 agonist | ssDAF-12 act | DAX1 inh-1 | DAX1 inh-2 | hcDAF-12 act | hgDAF12 conf | LXR ag 2
COC(=O)[C@@]12CCCN1[C@H](c1ccc(-c3ccc(C(C)=O)cc3)c(OC)c1)[C@H]1C(=O)N(C)C(=O)[C@H]12 | -2 | -1 | -1 | 1 | -1 | x | x
NCCc1c(C(=O)O)[nH]c2ccc([N+](=O)[O-])cc12 | -1 | -2 | 0 | 1 | 0 | x | x
Clc1ncnc2c1oc1ccccc12 | 19* | 1.6* | 2 | 4 | 6.2* | 16* | 1
O=C(Nc1ccc2c(c1)OCCO2)c1ccco1 | 4 | 0 | 3 | 2 | 1 | x | x
CCOC(=O)c1cc2cc([N+](=O)[O-])cc(OC)c2oc1=O | 7 | -2 | 0 | 0 | 0 | x | x
O=C(OCc1cccnc1)C1=Cc2ccccc2OC1 | 14* | -1 | 1 | -1 | -1 | 3 | 0
Cc1c(COC(=O)NC(C)C)c(COC(=O)NC(C)C)c2n1CS(=O)(=O)C2 | -2 | -1 | -1 | x | 0 | x | x
CCCC(=O)Nc1nc2ccc(NC(=O)c3ccc(Br)o3)cc2s1 | -2 | -1 | -1 | -2 | -2 | x | x
CCOc1ccccc1N1CCN(CC(=O)Nc2cc(C)on2)CC1 | 2 | -1 | -1 | 0 | 1 | x | x
Cc1sc2ncnc(SCC(=O)NNC(=O)c3ccco3)c2c1C | -1 | -1 | 0 | 0 | -2 | x | x
CC(C)n1c(-c2ccc(N(C)C)cc2)nc2ccccc21 | 16* | 1 | 3 | 1 | 5.8* | 7 | 0
COc1cc(C)ccc1OCc1cc(C(=O)N(Cc2nccn2C)C(C)C)no1 | 18* | 0 | 3.7* | 1 | 5 | 13* | 1
CC1=Nc2ccccc2N=C(NC(=O)c2ccccc2)C1c1ccccc1 (stereo not given) | 19* | 0 | 2 | 3 | 0 | 1 | 0
O=C(Nc1ccc2c(c1)OCO2)N1CCN(Cc2ccco2)CC1 | 20* | 1 | 3 | 0 | 4 | 14* | 1
O=C(C1CC(c2ccccc2O)=NO1)N1CCCC1 (stereo not given) | 14* | -1 | 1 | -1 | 1 | 2 | 0
COc1ccc2c(c1OC)C(=O)OC2Nc1nc(-c2cc3ccccc3oc2=O)cs1 (stereo not given) | 18* | 1 | 4.3* | 0 | 5 | 17* | 1
CCOC(=O)c1c(NC(=O)COC)sc(C)c1C | -2 | -1 | 0 | 0 | -2 | x | x
COc1ccc(NC(=O)CN2C(=O)NC(C)(C3CC3)C2=O)cc1S(=O)(=O)N1CCCCC1 (stereo not given) | 2 | -1 | 1 | 0 | -1 | x | x
O=C(Nc1ccc2ccccc2c1)C1CC2CCC1C2 (stereo not given) | 15* | 0 | x | x | 3 | 12* | 1
O=C(NCC1CCCO1)c1cc(-c2ccccc2)on1 (stereo not given) | 42* | 0 | 2 | 4.3* | 6.5* | 48* | 1
O=C(NN/C(=N/S(=O)(=O)c1ccc(Cl)cc1)c1ccccc1)c1ccc(O)cc1 | 16* | 0 | 3 | 0 | -1 | 9 | 0
Fc1ccc2nc(Nc3nc4c(F)cc(F)cc4s3)sc2c1 | 1 | 1 | 0 | 0 | 4 | x | x
S=C(Nc1ccc(I)cc1)OC1CCC12CCC(c1ccccc1)CC2 (stereo not given) | 0 | -1 | -1 | x | 0 | x | x
Cc1ccc(NC(=S)NC(=O)C2CCC2)cc1C | 14* | 0 | 1 | 1 | 5 | 11* | 0
COc1ccc2oc(C(=O)Nc3nc4ccccc4[nH]3)c(C)c2c1 | 25* | 0 | 4.2* | 2 | 5 | 18* | 1
SMILES | hgDAF12 agonist | ssDAF-12 act | DAX1 inh-1 | DAX1 inh-2 | hcDAF-12 act | hgDAF12 conf | LXR ag 2
CN(C(=O)[C@@H](Cc1ccccc1)NC(=O)[C@H]1O[C@@H](n2cnc3c(=O)[nH]c(N)nc32)[C@H](O)[C@@H]1O)C1CCCCC1 | -1 | -1 | 0 | x | -1 | x | x
COc1ccccc1/C=N\N=C(\N)c1ccccn1 | 13* | 1.1* | 3.9* | 0 | 6.0* | 14* | 1
N/C(=N\OC(=O)COc1cc(Cl)c(Cl)cc1Cl)c1ccccn1 | 14* | -1 | 3 | x | 1 | 12* | 1
Cc1ccccc1NC(=O)NC(N)=O | 3 | -1 | 0 | 1 | 2 | x | x
O=C(N[C@@H](Cc1cccnc1)C(=O)N1CCC[C@H]1C(=O)NCCc1ccccc1Cl)C1CC1 | 4 | -1 | 0 | x | -2 | x | x
CCc1nc(Nc2ccncc2)c2oc3ccccc3c2n1 | 19* | -1 | 0 | 1 | 1 | 8 | 0
CC(=O)N1CCc2c(sc(NC(=O)c3ccc([N+](=O)[O-])o3)c2C#N)C1 | 2 | 0 | -1 | 0 | 2 | x | x
COc1ccc(N(CC(=O)NC2CCCCC2C)S(=O)(=O)c2c(C)nn(C)c2C)cc1 (stereo not given) | 1 | -1 | -1 | 1 | -1 | x | x
CN1CC(=O)N2[C@H](c3ccc4c(c3)OCO4)c3[nH]c4ccccc4c3C[C@@H]2C1=O | 49* | -1 | -1 | 0 | -1 | 1 | 0
CCC[C@H]1[C@@H](OC(=O)N2CCN(c3ccccc3)CC2)CC[C@@]23CCCN2C(=O)CCC[C@@H]13 | 2 | -2 | x | x | -3 | x | x
CSc1nc2ccc(NC(=O)c3ccco3)cc2s1 | 18* | -1 | 2 | 2 | 4 | 11* | 1
O=C(COc1ccccc1Br)Nc1ccc2c(c1)OCCCO2 | 15* | 0 | 2 | 4 | 4 | 14* | 1
Cc1ccccc1NC(=S)N/N=C/c1ccc(O)cc1O | 20* | 0 | 1 | 4 | 4 | 7 | 0
N/C(=N\OC(=O)c1ccc2c(c1)OCO2)c1cccnc1 | 14* | 1.1* | 2 | 1 | 4 | 11* | 0
O=C(O)c1ccccc1C(=O)Nc1ccc(-c2csc(-c3ccccc3)n2)cc1 | 16* | -1 | 0 | 1 | 1 | 6 | 0
O=C(c1ccc(Cl)cc1)c1coc2ccc(O)cc12 | 17* | 0 | 3 | 3 | 3 | 18* | 1
